Only some compounds are listed: those with a hit (about 18% of all), similar ones and a draw of the others.
HepG2 tox – HepG2 cytotoxicity, counter-screen for TGF-b inhibitors; HepG2 CAGA-GFP viability, ATP luminescence, 18 h; Potency, µM (doses to about 46.1 µM), inactives show at the top dose activity change, negative = cytotoxicity, most hits filed as cytotoxic; 410,000 tested, 0.76% active; further: potency means the concentration at half of the fitted maximal effect
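HepG2 CAGA-GFP cells (1000/well, DMEM with 1% FBS) received compound, then TGF-beta at 500 pg/mL final, and were incubated 18 hours at 37 degrees C. Viability was read by CellTiter-Glo luminescence. Media-only wells were set as complete cell-killing and DMSO as no toxicity.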
IL-1B inflam inh – inflammasome signaling inhibition, IL-1 beta readout | THP-1 LPS/ATP IL-1B secretion, AlphaLISA, 16 h; active compounds read low | activity change, % at 57.5 µM | 360,000 tested, 4.7% active | AID 743279; in the data active means activity change below about -50%; inconclusive means mostly about -30% to -49%; further: on the % scale 0 is the no-effect control and ±100 the full control effect
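THP-1 cells pretreated 1 hr with compounds (up to 57.5 uM final), then stimulated with LPS (250 ng/mL final) plus ATP (1.25 mM final); secreted IL-1B measured by AlphaLISA after 16 hr, decreased signal indicating inhibition.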
TDP1 cell CPT – growth inhibition of DT40 Tdp1-/-;hTDP1 cells with camptothecin (screen for TDP1 inhibitors); chicken DT40 Tdp1-/-;hTDP1 cells + 20 nM CPT, ATP luminescence, 48 h; Potency, µM (doses to about 46.2 µM), for the others: at the top dose activity change, negative = growth inhibition, actives largely listed as inhibitors; 420,000 tested, 12% active; further: potency means the concentration at half of the fitted maximal effect; on the % scale 0 is the no-effect control and ±100 the full control effect; nearly all actives have a fitted effect of over 55% in size
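Chicken DT40 Tdp1-/- cells complemented with human TDP1, 400 cells/well, exposed to compounds plus 20 nM camptothecin for at least 48 h at 37 C; viability read as ATP content by CellTiter-Glo luminescence.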
TGFb SMAD3 inh – blocks TGF-b signaling; HepG2 CAGA-GFP TGF-b/SMAD3 reporter, GFP fluorescence, 18 h; TGF-beta stimulated, 500 pg/mL final; Potency, µM (titrated, usually from 46.1 µM), for inactives: top-dose activity, negative = inhibition, usual class: inhibitors; 410,000 tested, 1.2% active; AID 588855; further: potency means the concentration at half of the fitted maximal effect; on the % scale 0 is the no-effect control and ±100 the full control effect; nearly all actives have a fitted effect of over 65% in size
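GFP signal (ex488/em500-530) from TGF-beta-stimulated HEPG2 CAGA-GFP cells, 500 pg/mL final, 18 h at 37 degrees C in DMEM plus 1% FBS, normalized to unstimulated and DMSO-stimulated controls.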
DT40 TDP1 no CPT – qHTS for Inhibitors of human tyrosyl-DNA phosphodiesterase 1 (TDP1): qHTS in cells in absence of CPT; AID 686978, 2013; DT40 Tdp1-/- hTDP1 cells, no CPT, ATP luminescence, 48 h; Potency, µM (top dose mostly 46.2 µM), for the others: top-dose activity change, negative = growth inhibition, usual class: inhibitors; 420,000 tested, 15% active; further: potency means the concentration at half of the fitted maximal effect; on the % scale 0 is the no-effect control and ±100 the full control effect; nearly all actives have a fitted effect of over 55% in size
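Compound effects on proliferation are scored in DT40 Tdp1-/-;hTDP1 cells in the absence of CPT. ATP levels (CellTiter-Glo luminescence) are recorded after a ≥48 hr, 37 °C incubation.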
TDP1 inh – inhibitors of human tyrosyl-DNA phosphodiesterase TDP1 | Q9NUW8 | recombinant TDP1, AlphaScreen DNA substrate cleavage | Potency, µM (series often up to 130 µM), inactives show top-dose activity change, negative = inhibition, actives largely listed as inhibitors | 350,000 tested, 0.28% active | AID 485290; further: potency means the concentration at half of the fitted maximal effect; on the % scale 0 is the no-effect control and ±100 the full control effect; nearly all actives have a fitted effect of over 40% in size
Target sequence (Q9NUW8 whole entry, looked up): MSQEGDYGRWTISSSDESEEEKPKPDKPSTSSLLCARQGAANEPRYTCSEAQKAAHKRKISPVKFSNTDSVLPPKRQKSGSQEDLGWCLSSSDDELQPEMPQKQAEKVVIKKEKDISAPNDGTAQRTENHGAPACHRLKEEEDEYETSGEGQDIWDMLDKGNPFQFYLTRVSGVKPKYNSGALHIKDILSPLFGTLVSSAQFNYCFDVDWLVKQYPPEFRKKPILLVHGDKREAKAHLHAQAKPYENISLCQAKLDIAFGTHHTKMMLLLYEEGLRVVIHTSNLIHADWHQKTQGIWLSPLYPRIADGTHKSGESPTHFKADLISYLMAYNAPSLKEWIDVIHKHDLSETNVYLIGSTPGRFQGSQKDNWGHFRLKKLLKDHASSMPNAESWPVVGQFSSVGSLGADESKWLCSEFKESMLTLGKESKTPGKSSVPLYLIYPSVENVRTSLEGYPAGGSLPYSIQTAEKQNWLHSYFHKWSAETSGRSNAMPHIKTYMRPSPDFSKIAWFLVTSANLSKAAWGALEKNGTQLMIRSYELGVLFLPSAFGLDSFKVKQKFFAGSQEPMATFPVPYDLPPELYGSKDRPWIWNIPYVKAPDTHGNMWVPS
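Recombinant human Tdp1 (E. coli-expressed, 1 nM final) preincubated with compounds 15 min at room temperature, then 5'-biotin/3'-phosphotyrosine-FITC DNA substrate (15 nM final) added for 5 min. AlphaScreen beads (10 ug/ml final) added 10 min; cleavage lowers signal.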
An asterisk follows results filed as active; ? = inconclusive; nt = no result shown; [ ] = dose if it differs, or a comment. Unless noted, the call rests on the fitted dose curve; in most records, active means well fitted curve in the direction sought with a large enough effect; inconclusive means small, poorly fitted or top-dose-only effect, or another doubt; inactive means no such curve, though single readings can be large; an effect the other way counts as inactive or inconclusive.

SMILES	HepG2 tox	IL-1B inflam inh	TDP1 cell CPT	TGFb SMAD3 inh	DT40 TDP1 no CPT	TDP1 inh
CC(=O)N1CC(C)Sc2ccc(S(=O)(=O)NC(C)c3ccccc3)cc21 (configuration not stated)	-35%	3	?	-29%	?	1%
CC1CCN(c2oc(-c3ccc(F)cc3)nc2C#N)CC1	1%	?	2%	3%	-27%	nt
Cc1ccc(NC(=S)NNC(=S)Nc2ccc(C)cc2C)cc1	-26%	-25	3.7µM*	-19%	5.2µM*	-6%
O=C(c1cccc(F)c1)N1CCC2(CC1)CCN(c1ccncc1)CC2	nt	nt	7.3µM*	nt	18µM*	nt
CCN1CCN(c2csc3ccc(Br)cc3c2=O)CC1	3%	nt	?	19%	-27%	7%
COc1cc(NC(=O)c2cccc3c2C(=O)N(C2CCCCC2)C3)cc(OC)c1OC	-20%	-60*	23µM*	?	7.3µM*	2%
CSCCC(NC(=O)c1ccccc1)C(=O)N1CCN(C(C)=O)CC1 (configuration not stated)	7%	9	-3%	11%	3%	3%
O=C1CNC(=S)N1CCc1ccccc1Cl	-8%	-4	-1%	13%	14%	-1%
CCc1cc(=O)n2[nH]c(-c3ccccc3)c(-c3ccccc3)c2n1	-13%	34	?	-14%	21µM*	nt
CN(C)c1ccc(CNc2ncnc3sccc23)cc1	-3%	14	4.1µM*	-8%	2.1µM*	11%
Cc1ccc(S(=O)(=O)NCC(c2ccco2)N2CCN(c3ccccc3F)CC2)cc1 (configuration not stated)	0%	nt	?	0%	16µM*	0%
Cc1ccccc1C1NC(c2ccccc2C)C([N+](=O)[O-])C(C)(C)C1[N+](=O)[O-] (configuration not stated)	-60%	-12	-3%	4%	-17%	1%
CCOc1ccc(NC(=O)CN(C)C(=O)c2cc(-c3ccco3)nc3ccccc23)cc1OCC	-14%	-5	18µM*	0%	18µM*	nt
O=C(Nc1cc(F)ccc1F)c1cc2nc(-c3ccco3)cc(C(F)(F)Cl)n2n1	4%	nt	4%	34%	0%	-9%
COc1cc(OC)cc(C(=O)Nc2ccc(Nc3ccccc3)cc2)c1	-33%	-24	21µM*	-26%	?	nt
COC(=O)c1cnc(NNS(=O)(=O)c2ccc(C(F)(F)F)cc2)nc1C(F)(F)F	-44%	-20	0%	?	-27%	2%
CCc1cccc(N2C(=O)N(CC(=O)NCc3cccc(OC)c3OC)c3ccccc3S2(=O)=O)c1	-3%	nt	13µM*	-4%	?	4%
O=C(CNC(=O)c1ccccc1)N/N=C/c1cc(Br)ccc1O	-42%	60	7.3µM*	-3%	7.3µM*	3%
Cc1cccc(C)c1NC(=O)CSc1nc(C)c(CC(=O)c2ccc(Br)cc2)c(C)c1C#N	-6%	24	21µM*	0%	?	0%
COc1cccc(-c2cc(C(=O)NN3CCOCC3)c3ccccc3n2)c1	10%	0	?	-2%	4.6µM*	1%
C/C(=N\NC(=S)NC(C)C)c1ccc2c(c1)OCCO2	-65%	-79*	1.3µM*	?	6.5µM*	7%
Cc1ccc(CC(=O)Nc2nnc(-c3ccc(F)cc3)o2)c(C)c1	-3%	-1	?	37%	16µM*	-4%
CCOc1ccc(-c2cc(-c3nc(-c4cc(OC)c(OC)c(OC)c4)no3)[nH]n2)cc1	-35%	nt	9.2µM*	-7%	9.2µM*	8%

Assay outcomes: PubChem, National Center for Advancing Translational Sciences (NCATS)
